# Test results reported in PubChem BioAssay.
# Activity calls are given as the source filed them.
# Tests used:
# [1] = system: Plasmodium falciparum Sir2 (PF13_0152, Sir2A); test: Plasmodium falciparum Sir2A binding compounds – biochemical, small-molecule microarray, 635 nm fluorescence, primary screen (AID 1098); settings: fluorescence 635 nm, higher = more signal;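 further: score merges spot fluorescence intensity with its signal-to-noise ratio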
# [2] = probe aDKK1 binding to arrayed compounds – biochemical, biotinylated probe, 635/667 nm fluorescence, primary screen (AID 1099); settings: small-molecule microarray, higher = more signal;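 further: score merges 667nm spot fluorescence with signal to noise across triplicate slides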
# [3] = probe aCHRDL2 binding to arrayed compounds – biochemical, biotinylated probe, 635/667 nm fluorescence, primary screen (AID 1100); settings: small-molecule microarray, higher = more signal
# [4] = change in splice reporter luminescence, either direction, cell-based, HEK293, spliceosome inhibition project, primary screen (AID 1101); settings: HEK293 splicing luciferase reporter, 24 h, higher = more signal, called active from +8 up or from −8 down;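 further: HEK293 cells carrying a splicing-competent luciferase reporter gene; test concentration not given here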
# [5] = target: Fibroblast growth factor 10 (Homo sapiens) (UniProt O15520); test: compounds binding fibroblast growth factor 10 – biochemical, small-molecule microarray, 635 nm fluorescence, primary screen (AID 1102); settings: FGF10 binding, fluorescence 635 nm, higher = more signal
# [6] = system: glycogen synthase kinase-3 (GSK3A per assay name; protocol says GSK3B); test: compounds binding glycogen synthase kinase-3 – biochemical, small-molecule microarray, 635 nm fluorescence, GSK3A, primary screen (AID 1103); settings: fluorescence 635 nm, higher = more signal; further: the record names both GSK3A and GSK3B
# [7] = target: Epidermal growth factor receptor (Homo sapiens) (UniProt P00533); test: compounds binding epidermal growth factor receptor – biochemical, small-molecule microarray, 635 nm fluorescence, primary screen (AID 1104); settings: EGFR binding, higher = more signal;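 further: score merges 667 nm emission intensity with spot signal to noise over triplicate slides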
# [8] = target: Follistatin-related protein 3 (Homo sapiens) (UniProt O95633); test: compounds binding follistatin-related protein 3 – biochemical, small-molecule microarray, 635 nm fluorescence, primary screen (AID 1105); settings: FSTL3 binding, higher = more signal;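 further: score merges emission near 667 nm and signal to noise per printed spot across three slides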
# [9] = target: Dickkopf-related protein 1 (Homo sapiens) (UniProt O94907); test: small molecules binding DKK1 protein – biochemical, small-molecule microarray, 635 nm fluorescence scan, primary screen (AID 1106); settings: higher = more signal;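 further: score merges emission near 667 nm with signal to noise over three replicate slides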
# [10] = system: Inhibin beta A chain (activin A); test: small molecules binding activin A – biochemical, small-molecule microarray, 635 nm fluorescence scan, primary screen (AID 1107); settings: INHBA, higher = more signal;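 further: mouse activin A protein probed at 4.33 µg/mL on printed slides; score merges bound-protein fluorescence near 667 nm with spot signal-to-noise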
# [11] = system: Human papillomavirus type 1a protein E7 (residues 44-93); test: small molecules binding HPV E7 44-93 – biochemical, small-molecule microarray, residues 44-93, 635 nm fluorescence, primary screen (AID 1108); settings: fluorescence 635 nm, higher = more signal;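 further: E7 fragment applied at 1 µg/mL in TBST for 1 h at 4 C; score combines spot fluorescence with its signal to noise ratio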
# [12] = hepatitis C replication reporter changes, two-sided – Huh7 cells, luciferase reporter, HCV replication inhibitor project, primary screen (AID 1109); settings: Huh7 HCV replicon luciferase reporter, 48 h; higher = more signal;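 further: huh7 hepatoma cells harbouring a luciferase neomycin HCV replicon reporter; luciferase luminescence as measure of HCV replicon replication; test concentration not given here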
# [13] = target: Left-right determination factor 2 (Homo sapiens) (UniProt O00292); test: small molecules binding LEFTY2 protein – biochemical, small-molecule microarray, 635 nm fluorescence scan, primary screen (AID 1110); settings: higher = more signal
# [14] = target: Calmodulin-1 (Homo sapiens) (UniProt P0DP23); test: small molecules binding calmodulin-1 with EGTA – biochemical, small-molecule microarray, Cy5-labelled CALM1, profiling panel (AID 1111); settings: Cy5-CALM1 binding fluorescence, higher = more signal;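 further: labelled calmodulin applied in Tris saline Tween buffer holding calcium plus EGTA and DTT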
# [15] = target: Calmodulin-1 (Homo sapiens) (UniProt P0DP23); test: small molecules binding Ca-loaded calmodulin-1 – biochemical, small-molecule microarray, Cy5-labelled CALM1, plus calcium, artefact control for SMM control-protein annotation, profiling panel (AID 1112); settings: Cy5-CALM1 binding fluorescence, higher = more signal;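 further: score merges spot fluorescence with signal to noise from triplicate slides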
# [16] = probe aWnt5a binding to arrayed compounds – biochemical, biotinylated probe, 635/667 nm fluorescence, primary screen (AID 1113); settings: small-molecule microarray, higher = more signal;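 further: score merges 667 nm fluorescence intensity with signal-to-noise per printed feature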
# [17] = probe aShh binding to arrayed compounds – biochemical, biotinylated probe, 635/667 nm fluorescence, primary screen (AID 1114); settings: small-molecule microarray, higher = more signal;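 further: probe is biotin-labelled aShh protein from a stem cell growth factor screen; measures binding of labelled protein to compounds printed on the slide; score merges feature fluorescence at 667 nm with signal-to-noise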
# [18] = probe aNog binding to arrayed compounds – biochemical, biotinylated probe, 635/667 nm fluorescence, primary screen (AID 1115); settings: small-molecule microarray, higher = more signal;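 further: probe is biotinylated aNog protein used at 0.15 µg/mL for 1 h at 4 C; z-score combines 667 nm fluorescence of each spot with its signal to noise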
# [19] = target: Torsin-1A-interacting protein 1 (Homo sapiens) (UniProt Q5JTV8); test: compound microarray binding of lysate hLAP1 – cell lysate, small-molecule microarray, COS7 lysate, 635/667 nm fluorescence, primary screen (AID 1116); settings: 635 nm fluorescence, higher = more signal
# [20] = target: Alpha-bungarotoxin (Bungarus multicinctus) (UniProt P60615); test: compounds binding labelled alpha-BTX control protein – biochemical, small-molecule microarray, Alexa647 label, 635/667 nm fluorescence, artefact control for SMM control protein annotation, profiling panel (AID 1117); settings: alpha-BTX-A647 binding fluorescence, higher = more signal
# Alpha-bungarotoxin (Bungarus multicinctus), sequence (P60615 whole entry, looked up): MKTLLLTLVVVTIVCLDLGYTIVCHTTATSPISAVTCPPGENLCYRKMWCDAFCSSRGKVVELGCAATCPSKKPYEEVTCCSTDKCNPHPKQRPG
# Follistatin-related protein 3 (Homo sapiens), sequence (O95633 whole entry, looked up): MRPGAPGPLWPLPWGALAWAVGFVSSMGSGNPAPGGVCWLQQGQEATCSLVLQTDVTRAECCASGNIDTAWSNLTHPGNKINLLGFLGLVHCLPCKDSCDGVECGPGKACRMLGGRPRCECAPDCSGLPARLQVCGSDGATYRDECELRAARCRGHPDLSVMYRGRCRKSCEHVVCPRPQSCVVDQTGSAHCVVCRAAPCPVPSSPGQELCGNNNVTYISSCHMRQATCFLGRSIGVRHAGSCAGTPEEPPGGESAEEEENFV
# Fibroblast growth factor 10 (Homo sapiens), sequence (O15520 whole entry, looked up): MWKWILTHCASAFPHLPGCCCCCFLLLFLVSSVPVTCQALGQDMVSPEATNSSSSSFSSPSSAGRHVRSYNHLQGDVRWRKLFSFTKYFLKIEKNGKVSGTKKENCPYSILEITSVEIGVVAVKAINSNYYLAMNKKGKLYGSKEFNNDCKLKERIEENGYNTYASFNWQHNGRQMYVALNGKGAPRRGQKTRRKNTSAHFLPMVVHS
# Torsin-1A-interacting protein 1 (Homo sapiens), sequence (Q5JTV8 whole entry, looked up): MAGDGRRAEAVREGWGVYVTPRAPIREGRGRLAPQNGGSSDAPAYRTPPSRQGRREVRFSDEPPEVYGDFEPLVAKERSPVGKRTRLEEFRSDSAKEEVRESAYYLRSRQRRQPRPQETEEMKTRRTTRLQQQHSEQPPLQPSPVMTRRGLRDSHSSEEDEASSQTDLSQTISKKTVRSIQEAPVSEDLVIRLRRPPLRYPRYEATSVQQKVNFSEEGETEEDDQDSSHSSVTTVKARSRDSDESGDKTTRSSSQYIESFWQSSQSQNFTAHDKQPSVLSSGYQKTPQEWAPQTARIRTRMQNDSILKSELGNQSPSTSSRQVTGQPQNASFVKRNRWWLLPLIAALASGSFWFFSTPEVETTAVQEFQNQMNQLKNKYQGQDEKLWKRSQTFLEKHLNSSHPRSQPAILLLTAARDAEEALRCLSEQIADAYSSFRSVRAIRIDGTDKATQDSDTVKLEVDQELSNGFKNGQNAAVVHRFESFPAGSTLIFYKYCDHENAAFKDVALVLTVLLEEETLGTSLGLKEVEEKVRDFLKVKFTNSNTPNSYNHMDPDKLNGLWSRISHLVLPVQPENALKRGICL
# Dickkopf-related protein 1 (Homo sapiens), sequence (O94907 whole entry, looked up): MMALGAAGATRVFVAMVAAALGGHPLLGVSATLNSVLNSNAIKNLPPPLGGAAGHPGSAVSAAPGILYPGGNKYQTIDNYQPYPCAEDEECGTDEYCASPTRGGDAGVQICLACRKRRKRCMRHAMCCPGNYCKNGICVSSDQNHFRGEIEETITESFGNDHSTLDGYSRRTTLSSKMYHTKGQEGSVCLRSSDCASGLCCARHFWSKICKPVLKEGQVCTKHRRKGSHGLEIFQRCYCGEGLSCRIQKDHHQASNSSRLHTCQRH
# Epidermal growth factor receptor (Homo sapiens), sequence (P00533 whole entry, looked up): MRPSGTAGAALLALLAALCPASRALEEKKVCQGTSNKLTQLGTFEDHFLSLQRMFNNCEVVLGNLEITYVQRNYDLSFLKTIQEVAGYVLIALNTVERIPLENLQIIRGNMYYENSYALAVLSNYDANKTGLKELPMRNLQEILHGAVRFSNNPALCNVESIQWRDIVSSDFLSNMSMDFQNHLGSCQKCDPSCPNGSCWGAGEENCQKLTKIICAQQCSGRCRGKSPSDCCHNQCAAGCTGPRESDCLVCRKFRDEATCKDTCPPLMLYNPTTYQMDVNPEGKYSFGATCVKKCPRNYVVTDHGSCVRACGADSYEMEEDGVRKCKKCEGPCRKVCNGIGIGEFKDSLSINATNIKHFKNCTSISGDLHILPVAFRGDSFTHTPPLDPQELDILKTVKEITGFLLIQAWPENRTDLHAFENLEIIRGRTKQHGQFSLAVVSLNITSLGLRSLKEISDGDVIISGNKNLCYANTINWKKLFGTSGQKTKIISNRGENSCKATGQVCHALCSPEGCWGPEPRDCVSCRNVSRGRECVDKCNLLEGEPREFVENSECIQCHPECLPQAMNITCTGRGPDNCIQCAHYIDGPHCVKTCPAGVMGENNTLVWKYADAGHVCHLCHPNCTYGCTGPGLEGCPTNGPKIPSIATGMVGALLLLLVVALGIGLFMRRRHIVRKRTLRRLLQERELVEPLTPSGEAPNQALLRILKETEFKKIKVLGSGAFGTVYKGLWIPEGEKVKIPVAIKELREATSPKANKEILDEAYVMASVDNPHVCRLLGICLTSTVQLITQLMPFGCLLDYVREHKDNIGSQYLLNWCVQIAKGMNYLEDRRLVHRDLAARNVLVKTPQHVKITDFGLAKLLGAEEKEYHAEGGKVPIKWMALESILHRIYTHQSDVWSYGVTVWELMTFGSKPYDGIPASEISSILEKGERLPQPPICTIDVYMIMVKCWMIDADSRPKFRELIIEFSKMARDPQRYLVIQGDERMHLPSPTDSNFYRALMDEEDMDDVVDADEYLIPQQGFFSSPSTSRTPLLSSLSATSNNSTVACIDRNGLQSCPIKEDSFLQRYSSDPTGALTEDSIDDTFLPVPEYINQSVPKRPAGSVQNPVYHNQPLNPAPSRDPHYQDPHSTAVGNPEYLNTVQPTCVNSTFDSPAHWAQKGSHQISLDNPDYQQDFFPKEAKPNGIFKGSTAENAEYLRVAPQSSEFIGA
# Left-right determination factor 2 (Homo sapiens), sequence (O00292 whole entry, looked up): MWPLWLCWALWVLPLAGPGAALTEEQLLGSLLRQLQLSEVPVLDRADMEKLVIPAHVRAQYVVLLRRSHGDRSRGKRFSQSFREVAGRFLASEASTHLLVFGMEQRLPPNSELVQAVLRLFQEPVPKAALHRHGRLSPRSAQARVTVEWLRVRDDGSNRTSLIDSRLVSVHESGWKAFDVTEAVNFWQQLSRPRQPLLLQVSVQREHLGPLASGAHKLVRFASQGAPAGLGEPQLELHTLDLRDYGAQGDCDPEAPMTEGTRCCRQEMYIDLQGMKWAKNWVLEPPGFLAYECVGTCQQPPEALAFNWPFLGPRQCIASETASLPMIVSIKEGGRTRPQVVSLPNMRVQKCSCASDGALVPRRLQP
SMILES,composite z-score [1],composite z-score [2],composite z-score [3],z-score [4],composite z-score [5],composite z-score [6],composite z-score [7],composite z-score [8],composite z-score [9],composite z-score [10],composite z-score [11],z-score [12],composite z-score [13],composite z-score [14],composite z-score [15],composite z-score [16],composite z-score [17],composite z-score [18],composite z-score [19],composite z-score [20]
COC(=O)[C@@]1(Cc2ccc(OC)cc2)[C@H]2c3cc(C(=O)N(C)C)n(CCc4ccc(OC)c(Br)c4)c3C[C@H]2CN1C(=O)c1ccccc1,0.843,1.98,1.47,-1.13 (inactive),0.77,1.02,-0.405,1.04,-0.884,0.463,1.33,-2.54,-0.239,2.23,1.54,0.36,2.03,1.19,1.73,1.98
COCCOC(=O)N1C(=O)[C@@]2(c3cc(C#CCCO)ccc31)[C@H](c1ccc(O)cc1)N1[C@H](c3ccccc3)[C@H](c3ccccc3)OC(=O)[C@H]1[C@@H]2C(=O)Nc1nc2ccccc2s1,0.762,-0.0965,-0.148,-1.13 (inactive),1.33,1.32,0.562,1.44,0.685,0.364,1.37,0.688,0.704,0.207,-0.567,-0.0256,-0.167,-0.223,0.234,1.46
C=CCC(OC(C)=O)[C@@H]1[C@@H](N(Cc2cc3ccccc3o2)C(=O)Cc2ccc(F)cc2)c2cc(OCCCO)ccc2N1C(=O)c1ccc(-c2ccccc2)cc1 (stereo not given in full),-0.271,-0.168,0.512,-1.05 (inactive),-0.251,-0.708,-0.162,-0.346,0.0578,1.18,-0.524,0.591,-0.159,-0.302,1.14,-0.154,0.0141,0.389,-0.467,0.208
CN(C)CCCC[C@@H]1NC(=O)[C@@H]2C[C@H](C(=O)NCCCCCNC(=O)CS)[C@H](c3ccc(O)cc3)N2C1=O,1.19,0.0418,-0.109,-0.812 (inactive),1.11,0.667,0.0635,1.18,1.81,0.687,0.664,0.873,1.17,0.0884,1.25,-0.124,0.199,0.498,0.761,1.65
C[C@H]1C2[C@H](Cc3ccccc3)NC(=O)[C@]23C(=O)N[C@H](Cc2ccccc2)C(=O)N[C@@H](Cc2ccccc2)C(=O)NC/C=C\C/C=C/C3[C@@H]2O[C@]12C (stereo not given in full),0.0468,-0.315,-0.202,-0.148 (inactive),0.345,-0.256,-0.228,0.223,0.409,1.16,-0.767,-0.204,0.419,-0.297,-0.348,-0.199,-0.0553,0.471,0.86,-0.506
C=CC[C@]1(C(=O)OC)N=C(c2ccc(OCCCO)cc2)O[C@H]1c1ccccc1CN=[N+]=[N-],0.212,1.21,1.44,-1.4 (inactive),-0.404,-0.52,-0.493,-0.363,-0.795,1.31,-0.044,-1.31,-0.978,-0.643,0.369,0.0251,-0.0289,0.121,0.782,1.14
[N-]=[N+]=NCc1ccccc1C[C@@]1(C(=O)O)N=C(c2ccc(OCCCO)cc2)O[C@@H]1c1ccccc1N=[N+]=[N-],1.44,0.076,0.917,-1.11 (inactive),0.479,0.771,0.0583,0.633,-0.688,0.911,1.42,-1.25,0.101,-0.281,-0.222,-0.0236,-0.138,-0.316,0.938,0.552
C=CCc1cccc([C@@H]2[C@@H](C)CC[C@H]3C(=O)N4[C@H](c5cccc(CC=C)c5)[C@@H](C)CC[C@H]4C(=O)N23)c1,0.725,-0.0603,0.175,-1.34 (inactive),0.756,0.365,0.654,0.831,0.666,1.67,0.227,-3.5,1.09,0.254,-0.831,0.0893,0.0899,-0.216,0.373,1.88
O=C(NCC(F)(F)F)[C@@H]1c2ccccc2C(=O)N(Cc2ccccc2Cl)[C@H]1c1ccc(CO)cc1,1.68,0.624,-0.363,0.632 (inactive),-0.85,-1.1,-0.728,-0.643,-0.941,-0.0121,-0.804,-1.03,-1.44,-0.483,-0.135,-0.147,0.245,-0.0689,-1.19,-1.18
Cc1cc(C)c(C(O)C2C=CC3C(=O)N(C)C(=O)C3N2N2CCCCC2)c(C)c1 (stereo not given),1.38,0.261,1.2,1.91 (inactive),1.07,1.31,0.641,1.35,0.384,1.36,1.37,0.186,0.314,1.75,0.22,0.0437,0.308,1.45,0.959,2.36
CCOC(=O)C1=CCC(c2cccc3ccccc23)N(S(=O)(=O)c2ccc(C)cc2)C1 (stereo not given),0.471,0.981,0.596,0.664 (inactive),0.279,0.912,0.385,0.681,-0.141,1.41,1.09,-0.874,0.0938,1.47,0.509,0.0763,0.203,0.276,0.871,1.3
